Screens deposited in PubChem BioAssay by National Center for Advancing Translational Sciences (NCATS).
TSHR antag = antagonists of human thyroid stimulating hormone receptor; P16473; activity change, negative = inhibition, % at 11.5 µM; AID 504810; hit rate 0.2% among 330,000; TSHR-expressing cells, TSH-stimulated cAMP HTRF, 2 h; active compounds read low;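 active = activity change below a set negative limit, meaning inhibition stronger than a set level, cut at about -70% in these data; inconclusive = activity change between two set negative limits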
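TSHR-expressing cells were treated with compounds, then stimulated with TSH at EC80 (4nM final) for 2 hours at 37 deg C. Cellular cAMP was measured by HTRF competition between lysate cAMP and cAMP-d2 for a cryptate-labelled anti-cAMP antibody.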
RORgamma inh = ROR gamma (mouse) transcription inhibition. hit rate 5.4% among 310,000. Potency, µM (top dose mostly 53.6 µM), actives largely listed as inhibitors. Drosophila S2 Gal4-RORgamma UAS-luciferase reporter, 20 h. P51450; note: nearly all actives have a fitted effect of over 60% in size
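Using a luciferase readout, inhibitors were identified by reduced reporter activity in Drosophila cells coexpressing a copper-inducible Gal4–ROR gamma fusion and UAS-driven Photinus luciferase, incubated 20 hr after 700 uM copper sulfate.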
ELG1 repair inh = blocks ELG1-dependent DNA repair in HEK293T cells. AID 504467. HEK293T ELG1-luciferase reporter, luminescence, 16 h; DNA damage induced by 5-fluorouridine. Potency, µM (doses to about 46.1 µM), hits mostly inhibitors. hit rate 2.3% among 330,000; note: nearly all actives have a fitted effect of over 55% in size
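5-Fluorouridine DNA damage + compound/DMSO, 2,000 cells/well, 16 h, 37 °C/5% CO2. ONE-Glo, 30 min RT, luminescence. Readout = decrease in reporter signal.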
Gal4-VP16 FLuc = inhibits Gal4-VP16 luciferase reporter, ROR gamma counter-screen | Potency, µM (series often up to 53.6 µM), usual class: inhibitors | hit rate 3.5% among 310,000 | Drosophila S2 Gal4-VP16 UAS-luciferase, luminescence, 20 h | AID 2546;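 note: Gal4-VP16 expression switched on by copper sulfate through the metallothionein promoter; nearly all actives have a fitted effect of over 50% in size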
B2AR arrestin = recruits beta-arrestin to the human beta2-adrenergic receptor; beta-arrestin recruitment to beta2AR, cell-based reporter; Potency, µM (top dose mostly 46.1 µM), usual class: activators; hit rate 0.02% among 330,000; note: nearly all actives have a fitted effect of over 65% in size
Target sequence (P07550 whole entry, looked up): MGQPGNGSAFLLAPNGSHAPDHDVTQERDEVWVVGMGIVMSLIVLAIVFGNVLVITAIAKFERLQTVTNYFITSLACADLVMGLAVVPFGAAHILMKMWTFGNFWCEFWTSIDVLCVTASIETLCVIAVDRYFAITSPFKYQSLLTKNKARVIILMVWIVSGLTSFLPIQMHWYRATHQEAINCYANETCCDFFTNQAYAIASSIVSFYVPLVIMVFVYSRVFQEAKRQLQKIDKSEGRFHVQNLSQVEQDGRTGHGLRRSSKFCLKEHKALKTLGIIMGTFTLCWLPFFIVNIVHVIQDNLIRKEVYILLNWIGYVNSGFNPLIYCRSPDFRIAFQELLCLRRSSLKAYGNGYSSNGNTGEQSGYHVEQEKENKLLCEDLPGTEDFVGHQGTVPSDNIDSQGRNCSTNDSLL
Numbers stand for hits; i = inactive; ? = inconclusive; nt = no result shown; [ ] = another dose, or the depositor's remark. Sampled rows, rich in hits. Any-hit rate of the full collection: about 7.5%. Unless noted, calls come from the whole dose curve; as a rule, active = well fitted curve in the direction sought with a large enough effect; inconclusive = small, poorly fitted or top-dose-only effect, or another doubt; inactive = no such curve, though single readings can be large; an effect the other way counts as inactive or inconclusive.

SMILES	TSHR antag	RORgamma inh	ELG1 repair inh	Gal4-VP16 FLuc	B2AR arrestin
O=C(CSc1nc2ccc(Nc3nc(N4CCOCC4)nc(N4CCOCC4)n3)cc2s1)Nc1ccccc1F	i	i	2.6µM	i	i
O=C(/C=C/c1ccccc1)NC(NC(=S)Nc1ccc(Cl)cc1Cl)C(Cl)(Cl)Cl (stereo not given)	i	?	?	5µM	i
Cc1ccc2oc(C(=O)N(Cc3ccc(N(C)C)cc3)C3CCS(=O)(=O)C3)c(C)c2c1 (stereo not given)	i	i	i	i	i
O=C(C1CCCN(S(=O)(=O)c2ccc(F)cc2)C1)N(Cc1cccs1)C1CC1 (stereo not given)	i	?	12µM	i	i
Nc1nc(C23CC4CC(CC(C4)C2)C3)[nH]c(=O)n1	i	i	i	i	i
O=C(C[n+]1cc(-c2ccccc2)n2c1CCCCC2)c1ccc(Cl)cc1	i	i	i	?	i
NC(=O)c1nsc(C(=O)N(c2cccc(F)c2)C(C(=O)NCC2CCCO2)c2c[nH]c3ccccc23)c1N (stereo not given)	i	i	i	i	i
Brc1ccc(/C=N/Nc2nc3ccccc3o2)cc1	i	8.91µM	?	?	i
S=C1N(c2ccccc2)CN(C2CCCCC2)CN1c1ccccc1	i	11µM	?	20µM	i
Cc1cccc(C(=O)NNC(=O)c2c(-c3ccccc3Cl)noc2C)c1O	i	10µM	i	i	i
CC1CC(C)(C)NC(=S)N1CCC(=O)N1CCc2ccccc2C1 (stereo not given)	i	16µM	i	?	i
O=C(CCC(=O)N1CCOCC1)NCCc1ccccc1	i	nt	?	nt	i
Cc1ccc2c(c1)N(CCC(=O)NCCCN1CCCC1)C(=O)C(C)O2 (stereo not given)	i	i	?	i	i
NC(=O)N/N=C\c1cc(Br)ccc1O	i	i	i	i	i
COc1cccc(NC(=O)CN(C)C(=O)[C@@H]2CCCN2C(=O)c2cccs2)c1	i	nt	i	nt	i
COc1cccc(C(=O)NC2CCNCC2)c1	i	i	i	i	i
NNC(=S)NCc1ccco1	i	7.1µM	i	?	?
NC(=O)CCCCC1CCSS1 (stereo not given)	nt	i[10 µM]	nt	i	nt
COc1ccc(CCNC(=O)c2cc(C(=O)c3cc(Cl)ccc3O)cn(CCc3ccc(OC)cc3)c2=O)cc1	i	?	?	i	i
O=C(NC(=S)Nc1ccc(N2CCOCC2)c(Cl)c1)c1cncc(Br)c1	i	1µM	?	0.56µM	i
Cn1cccc1/C=N/NC(=O)c1ccccn1	i	i	?	i	i
COc1ccc(C(=O)NN/C(C)=C/C(=O)C(F)(F)C(F)(F)C(F)(F)F)cc1	i	5.62µM	?	5.62µM	i
CCOc1ccccc1/C=N/n1c(C2CCCCC2)n[nH]c1=S	i	4.47µM	i	?	i
CCc1c(C)nc2ncnn2c1Nc1ccc(C)cc1	i	i	i	i	i
CCOC(=O)c1sc2nc(-c3ccccc3)ccc2c1N	i	2.5µM	?	?	i
SMILES	TSHR antag	RORgamma inh	ELG1 repair inh	Gal4-VP16 FLuc	B2AR arrestin
CCC1C/C(=C\c2cc(OC)c(OC)cc2OC)C(=O)/C(=C/c2cc(OC)c(OC)cc2OC)C1 (stereo not given)	i	i	6.51µM	i	i
O=C(NC(=S)N1CCN(C/C=C/c2ccccc2)CC1)c1cccnc1	i	0.398µM	?	0.891µM	i
CCC(=O)OCC(=O)[C@@]1(OC(=O)CC)[C@@H](C)C[C@@H]2[C@H]3CCC4=CC(=O)C=C[C@]4(C)[C@@]3(F)[C@@H](O)C[C@@]21C	nt	i	nt	i	nt
Cc1ccc(N=Nc2ccc(O)c(/C=N\NC(=O)c3ccc(N)cc3)c2)cc1C	i	3.2µM	i	2.2µM	i
COc1ccccc1NC(=O)N1CCc2[nH]c3ccc(Cl)cc3c2C1	i	?	16µM	i	i
CNC(=O)c1cccc(NC(=O)c2cc(-c3ccccc3)nc3c2cnn3C(C)C)c1	i	nt	7.9µM	nt	i
Nc1ccc2nc(-c3ccccc3)[nH]c2c1	i	12.6µM	?	?	i
Cc1noc(C)c1CSCC(=O)Nc1cc(C(F)(F)F)ccc1N1CCOCC1	i	nt	i	nt	i
Cc1ccc(NC(=S)NCCc2c[nH]c3ccccc23)cc1	i	7.94µM	?	20µM	i
NCCCC[C@H](NC(=O)[C@H](CS)NC(=O)[C@@H](N)Cc1cnc[nH]1)C(=O)N[C@@H](Cc1ccccc1)C(=O)N[C@@H](Cc1c[nH]c2ccccc12)C(=O)N[C@@H](Cc1c[nH]c2ccccc12)C(=O)O	nt	i	nt	i	nt
CC(=O)c1cccc(Nc2nc(-c3ccccc3)nc3ccccc23)c1	i	i	23.1µM	i	i
COc1cccc(Nc2ncc3nc(-c4cccs4)c(=O)n(-c4ccccc4)c3n2)c1	nt	i	nt	?	nt
COc1ccc(OC)c2c(=S)c3ccccc3[nH]c12	nt	i	nt	i	nt
S=c1[nH]nc(C2CCCCC2)n1/N=C/c1cccs1	i	14.1µM	i	?	i
CC[C@H](C)[C@H](NC(=O)[C@H](C)NC(=O)[C@H](CC(N)=O)NC(=O)[C@H](CCCCN)NC(=O)[C@H](Cc1ccccc1)NC(=O)[C@H](CC(C)C)NC(=O)[C@@H](NC(=O)[C@@H](NC(=O)[C@H](CC(C)C)NC(=O)[C@@H]1CCCN1C(=O)[C@@H](NC(=O)[C@H](CCC(N)=O)NC(=O)[C@H](CO)NC(=O)[C@H](CCCCN)NC(=O)[C@H](CCC(=O)O)NC(=O)[C@H](CO)NC(=O)[C@@H](NC(=O)[C@H](CCSC)NC(=O)[C@H](Cc1ccccc1)NC(=O)CNC(=O)CNC(=O)[C@@H](N)Cc1ccc(O)cc1)[C@@H](C)O)[C@@H](C)O)C(C)C)[C@@H](C)O)C(=O)N[C@H](C(=O)N[C@@H](CCCCN)C(=O)N[C@@H](CC(N)=O)C(=O)N[C@@H](C)C(=O)N[C@@H](Cc1ccc(O)cc1)C(=O)N[C@@H](CCCCN)C(=O)N[C@@H](CCCCN)C(=O)NCC(=O)N[C@@H](CCC(=O)O)C(=O)O)[C@@H](C)CC	nt	i	nt	i	nt
COc1cccc2c3c(c(C)nc12)CC(CO)O3 (stereo not given)	nt	i	nt	i	nt
CC12CC(c3ccccc3O1)N(C(=O)c1ccco1)C(=S)N2c1ccc(F)cc1 (stereo not given)	i	10µM	i	?	i
COc1ccc(CCNC(=O)c2cc(C(=O)c3cc(C)ccc3O)cn(CCc3ccc(OC)cc3)c2=O)cc1	i	i	13µM	i	i
C=C(C)COc1ccc(-c2ncncc2-c2ccccc2OC)c(O)c1	i	i	i	?	i
CCN(c1ccccc1)S(=O)(=O)c1cccc(C(=O)NCCN2CCOCC2)c1	i	nt	i	nt	i
CCCn1c(CCNc2nc(-c3ccc(Cl)c([N+](=O)[O-])c3)cs2)nc2cc(Cl)c(Cl)cc21	i	?	?	i	i
COc1ccccc1CNc1ccnc(-c2ccccc2OC)n1	nt	i	nt	i	nt
COc1ccc(Cc2n[nH]c(=S)n2C)cc1Br	i	i	i	i	i
CCOc1ccccc1N1CCN(C(=O)CCCN2C(=O)c3cccc4cccc(c34)C2=O)CC1	-81	i	23µM	i	i
Cc1ccc(Cn2cc(C(=O)c3ccc(F)cc3)c(=O)c3cc4c(cc32)OCCO4)cc1	i	i	21µM	i	i
Cc1ccc(O)c(-c2cc(C(=O)Nc3ccc(S(=O)(=O)N4CC(C)OC(C)C4)cc3)[nH]n2)c1 (stereo not given)	i	?	8.2µM	?	i
CCOC(=O)c1oc2ccc(S(=O)(=O)n3nc(-c4ccccc4)cc3N)cc2c1C	i	i	?	11.2µM	i
O=C(Nc1nccs1)C1(S(=O)(=O)c2ccc(Cl)cc2)CC1	i	7.1µM	i	?	i
Fc1ccc(/C=N/Nc2nnnn2-c2ccccc2)cc1	i	11.2µM	i	?	i
COc1ccc(COC(=O)N/N=C2/C[C@@H](O)[C@@H](O)[C@@H]3[C@@H]4C(=O)N(Cc5ccc6c(c5)OCO6)C(=O)[C@H]4CC[C@@H]23)cc1	nt	i[10 µM]	nt	i[10 µM]	nt
